Consider 39 compounds from PubChem BioAssay (NCATS).

The target in assay [1] is ATPase family AAA domain-containing protein 5 (Homo sapiens) (UniProt Q96QE3). Put plainly: Validation screen for small molecules that inhibit ELG1-dependent DNA repair in human embryonic kidney (HEK293T) cells expressing luciferase-tagged ELG1 (AID 493107).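 Further: cells co-treated with the DNA-damaging agent 5-fluorouridine alongside compound; series mostly up to about 46 µM; on the % scale 0 is the no-effect control and ±100 the full control effect; inhibitors lower the ELG1-luciferase luminescence signal; nearly all actives have a fitted effect of over 70% in size.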 Summed up:
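Cells are dispensed in 1536-well format, then 5-fluorouridine and compound are pinned in. After a 16 hr incubation at 37 °C and 5% CO2, ONE-Glo is added and luciferase measured on a CCD imager.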

Assay [2] deals with Thyrotropin-releasing hormone receptor (Homo sapiens) (UniProt P34981). Put plainly: qHTS for Small Molecule Agonists and Allosteric Enhancers of Human TRH Receptor: Validation Screen for Agonists (AID 493127;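 active means calcium activation more than 3 SD above the typical response in the agonist read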;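 further: intracellular calcium rise by fluo-8 fluorescence before TRH EC20 addition; 0% is about no effect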). To be noted: TRH receptor agonist cell assay; at 2 µM; stronger effect = higher value. Summed up: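 Compounds are added by online pintool to dye-loaded TRHR cells while fluorescence is recorded every second. A rise in calcium signal during the agonist read marks activation; a later 10 nM TRH addition (EC20) serves the separate enhancer mode.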

Assay [3] is described as follows: qHTS for Inhibitors of Cell Surface uPA Generation: Validation Assay (AID 493164).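 Further: RAW 264.7 macrophage cells exposed to compound for 18 h; 0% is about no effect.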 The method, boiled down: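 ATP-Lite luminescence read-out: ATP remains high when uPA activity-dependent LF translocation into the cytoplasm is blocked. RAW 264.7 cells, 18 h compound exposure at 37 C; 7-point titration, 2.45 nM to 38.3 uM final.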
Assay [4] has as its target Galactokinase (Homo sapiens) (UniProt P51570). Put plainly: qHTS Validation Assay for Inhibitors of Human Galactokinase (GALK) (AID 493189). Further: 0% is about no effect. Summed up: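 Luminescence from leftover ATP (Kinase-Glo Plus, 10 min) served as read-out after a 1 h room-temperature reaction of 5 nM GALK, 100 uM galactose and 35 uM ATP at pH8.0.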
The nature of assay [5]: Validation screen for small molecules that induce DNA re-replication in SW480 colon adenocarcinoma cells (AID 504364). Further: 0% is about no effect. The method, boiled down:
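Image-based qHTS: compounds were incubated with SW480 cells for 48 hr, nuclei stained with Hoechst, and per-nucleus fluorescence intensity scanned to flag cells with excess DNA content.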

Assay [6] addresses Phosphoglycerate kinase, glycosomal (Trypanosoma brucei brucei) (UniProt P07378). Put plainly: qHTS Validation Assay to Find Inhibitors of Phosphoglycerate Kinase (AID 504547).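 Further: control wells lack PGK and mark full inhibition.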 Summed up:
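Compounds are pinned into the substrate/PGK mixture, and GAPDH (100nM final) is added to start the reaction by producing 1,3-BPG. After 60 minutes at room temperature, Kinase-Glo Plus is added and luminescence is measured 10 minutes later.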

Assay [7] addresses phosphoglycerate mutase (Leishmania major) (UniProt Q4Q090). Put plainly: qHTS Validation Assay to Find Inhibitors of Phosphoglycerate Mutase (AID 504548). Further: series mostly up to about 58 µM; on the % scale 0 is the no-effect control and ±100 the full control effect. Summed up:
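Lm PGAM at 1.25 nM final with substrate in 100 mM TEA pH 7.6, 5 mM MgCl2, 0.01% Tween-20; 45 min at room temperature. Kinase-GloPlus added, 10 min, end-point luminescence read.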

Assay [8] in a line: Inducers of the Endoplasmic Reticulum Stress Response (ERSR) in human glioma: Validation (AID 504836). Further: 0% is about no effect. The method, boiled down: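 Stably transfected U87-MG glioma cells carrying a GRP78-based luciferase sensor; 16 h compound incubation. Luminescence end-point read 10 min after Bright-Glo addition at room temperature.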
The target in assay [9] is Ubiquitin carboxyl-terminal hydrolase 1 (Homo sapiens) (UniProt O94782). Nature of the assay: Inhibitors of USP1/UAF1: Pilot qHTS (AID 504865). Further: nearly all actives have a fitted effect of over 35% in size. Further: potency means the concentration at half of the fitted maximal effect.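 On activity change, negative = inhibition: rhodamine fluorescence freed from ubiquitin-rhodamine substrate followed over time; top concentration of the series differs between compounds; on the % scale 0 is the no-effect control and ±100 the full control effect.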 The method, boiled down: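 1nM USP1/UAF1 + cpd, 15 min RT; start w/ Ub-Rho 150nM final; kinetic FL 480/540 nm, 6 reads q60 s. Buffer 50mM HEPES pH 7.8, 0.5mM EDTA, 1mM TCEP, 0.01% Tween-20, 0.1 mg/ml BSA.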
Assay [10] can be described thus: Nrf2 qHTS screen for inhibitors: Validation (AID 493153; active means well fitted inhibition curve with a large enough effect in the main read-out, with a control signal flat, not every such curve was filed as active;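 on activity change, negative = inhibition: A549 cells with ARE-driven firefly luciferase reporter reporting Nrf2 activity; series mostly up to about 46 µM; % of control where 0% means no effect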). To be noted: viability change: measured here: cytotoxicity max response. The method, boiled down:
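A549 ARE_Fluc, 5% FBS OPTI-MEM; cpd titration, 18-24 h, 37°C/5% CO2. Read 1: CellTiter-Fluor (Ex 405/Em 525), cytotox. Read 2: luciferase lum, Nrf2 activity.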

Several values for one entry are separate records, joined by “and”; a condition that tells them apart may be missing. Identical values can stand only once. Records with an inconclusive call do not appear. More than one record can exist for a structure, and the calls need not agree. Activity calls are given as the source filed them. Unless noted, the call rests on the fitted dose curve; in most records, active means well fitted curve in the direction sought with a large enough effect; inconclusive means small, poorly fitted or top-dose-only effect, or another doubt; inactive means no such curve, though single readings can be large; an effect the other way counts as inactive or inconclusive.

phosphoglycerate mutase (Leishmania major), sequence (Q4Q090 1-553): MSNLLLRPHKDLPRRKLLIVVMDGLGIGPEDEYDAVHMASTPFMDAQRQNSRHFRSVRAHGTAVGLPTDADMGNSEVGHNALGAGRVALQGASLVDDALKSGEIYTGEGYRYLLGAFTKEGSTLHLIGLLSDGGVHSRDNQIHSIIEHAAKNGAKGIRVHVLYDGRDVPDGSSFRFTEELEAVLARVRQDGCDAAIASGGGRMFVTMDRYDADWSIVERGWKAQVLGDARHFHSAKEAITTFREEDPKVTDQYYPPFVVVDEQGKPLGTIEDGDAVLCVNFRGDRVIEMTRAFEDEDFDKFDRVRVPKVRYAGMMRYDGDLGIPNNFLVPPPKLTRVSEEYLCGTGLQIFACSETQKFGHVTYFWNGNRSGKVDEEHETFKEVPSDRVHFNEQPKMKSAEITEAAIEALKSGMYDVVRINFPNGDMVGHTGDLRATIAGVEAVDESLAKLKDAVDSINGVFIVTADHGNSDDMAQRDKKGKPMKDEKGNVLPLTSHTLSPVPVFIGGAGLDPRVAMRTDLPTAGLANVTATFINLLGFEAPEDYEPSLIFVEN
Phosphoglycerate kinase, glycosomal (Trypanosoma brucei brucei), sequence (P07378 whole entry, looked up): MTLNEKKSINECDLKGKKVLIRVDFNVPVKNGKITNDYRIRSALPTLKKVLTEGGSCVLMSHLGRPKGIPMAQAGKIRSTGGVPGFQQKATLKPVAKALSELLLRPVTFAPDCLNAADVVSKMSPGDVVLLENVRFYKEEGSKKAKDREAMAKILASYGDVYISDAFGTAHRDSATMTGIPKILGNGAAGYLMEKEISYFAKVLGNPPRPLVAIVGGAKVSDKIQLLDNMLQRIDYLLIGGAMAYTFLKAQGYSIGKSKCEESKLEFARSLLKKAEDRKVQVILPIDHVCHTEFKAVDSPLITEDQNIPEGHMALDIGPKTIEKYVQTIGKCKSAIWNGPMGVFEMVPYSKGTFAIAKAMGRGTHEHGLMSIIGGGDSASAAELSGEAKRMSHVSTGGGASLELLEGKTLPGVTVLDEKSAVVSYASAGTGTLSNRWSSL
Thyrotropin-releasing hormone receptor (Homo sapiens), sequence (P34981 whole entry, looked up): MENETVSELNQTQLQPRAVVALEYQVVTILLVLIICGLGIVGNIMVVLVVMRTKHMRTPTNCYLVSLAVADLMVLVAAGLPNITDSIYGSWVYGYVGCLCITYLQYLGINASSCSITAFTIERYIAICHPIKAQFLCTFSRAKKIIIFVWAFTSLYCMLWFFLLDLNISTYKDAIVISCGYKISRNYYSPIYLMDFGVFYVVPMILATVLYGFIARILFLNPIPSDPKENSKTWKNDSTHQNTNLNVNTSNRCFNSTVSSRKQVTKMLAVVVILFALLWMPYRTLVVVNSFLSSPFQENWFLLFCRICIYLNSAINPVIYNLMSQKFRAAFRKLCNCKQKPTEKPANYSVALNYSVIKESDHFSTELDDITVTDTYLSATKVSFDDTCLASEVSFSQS
Ubiquitin carboxyl-terminal hydrolase 1 (Homo sapiens), sequence (O94782 whole entry, looked up): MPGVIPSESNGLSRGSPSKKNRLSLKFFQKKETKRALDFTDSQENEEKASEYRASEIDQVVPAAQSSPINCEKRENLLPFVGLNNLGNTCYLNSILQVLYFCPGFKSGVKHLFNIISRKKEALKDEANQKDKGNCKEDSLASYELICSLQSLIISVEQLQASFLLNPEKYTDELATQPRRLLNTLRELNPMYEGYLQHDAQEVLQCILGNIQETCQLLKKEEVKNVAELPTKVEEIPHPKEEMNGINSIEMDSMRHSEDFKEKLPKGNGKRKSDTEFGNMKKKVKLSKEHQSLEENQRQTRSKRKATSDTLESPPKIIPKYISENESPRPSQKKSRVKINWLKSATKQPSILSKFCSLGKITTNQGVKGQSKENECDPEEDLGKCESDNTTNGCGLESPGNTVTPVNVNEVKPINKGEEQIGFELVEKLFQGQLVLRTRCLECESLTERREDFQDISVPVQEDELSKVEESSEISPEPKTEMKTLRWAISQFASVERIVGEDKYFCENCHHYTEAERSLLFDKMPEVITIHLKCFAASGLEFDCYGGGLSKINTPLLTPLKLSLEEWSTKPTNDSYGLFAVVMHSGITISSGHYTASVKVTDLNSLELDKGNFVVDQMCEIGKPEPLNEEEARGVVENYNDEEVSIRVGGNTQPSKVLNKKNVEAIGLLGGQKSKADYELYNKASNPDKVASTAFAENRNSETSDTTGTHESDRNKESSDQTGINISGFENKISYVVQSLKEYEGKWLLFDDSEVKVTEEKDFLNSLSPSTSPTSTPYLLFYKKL
ATPase family AAA domain-containing protein 5 (Homo sapiens), sequence (Q96QE3 whole entry, looked up, the tested form may be a part): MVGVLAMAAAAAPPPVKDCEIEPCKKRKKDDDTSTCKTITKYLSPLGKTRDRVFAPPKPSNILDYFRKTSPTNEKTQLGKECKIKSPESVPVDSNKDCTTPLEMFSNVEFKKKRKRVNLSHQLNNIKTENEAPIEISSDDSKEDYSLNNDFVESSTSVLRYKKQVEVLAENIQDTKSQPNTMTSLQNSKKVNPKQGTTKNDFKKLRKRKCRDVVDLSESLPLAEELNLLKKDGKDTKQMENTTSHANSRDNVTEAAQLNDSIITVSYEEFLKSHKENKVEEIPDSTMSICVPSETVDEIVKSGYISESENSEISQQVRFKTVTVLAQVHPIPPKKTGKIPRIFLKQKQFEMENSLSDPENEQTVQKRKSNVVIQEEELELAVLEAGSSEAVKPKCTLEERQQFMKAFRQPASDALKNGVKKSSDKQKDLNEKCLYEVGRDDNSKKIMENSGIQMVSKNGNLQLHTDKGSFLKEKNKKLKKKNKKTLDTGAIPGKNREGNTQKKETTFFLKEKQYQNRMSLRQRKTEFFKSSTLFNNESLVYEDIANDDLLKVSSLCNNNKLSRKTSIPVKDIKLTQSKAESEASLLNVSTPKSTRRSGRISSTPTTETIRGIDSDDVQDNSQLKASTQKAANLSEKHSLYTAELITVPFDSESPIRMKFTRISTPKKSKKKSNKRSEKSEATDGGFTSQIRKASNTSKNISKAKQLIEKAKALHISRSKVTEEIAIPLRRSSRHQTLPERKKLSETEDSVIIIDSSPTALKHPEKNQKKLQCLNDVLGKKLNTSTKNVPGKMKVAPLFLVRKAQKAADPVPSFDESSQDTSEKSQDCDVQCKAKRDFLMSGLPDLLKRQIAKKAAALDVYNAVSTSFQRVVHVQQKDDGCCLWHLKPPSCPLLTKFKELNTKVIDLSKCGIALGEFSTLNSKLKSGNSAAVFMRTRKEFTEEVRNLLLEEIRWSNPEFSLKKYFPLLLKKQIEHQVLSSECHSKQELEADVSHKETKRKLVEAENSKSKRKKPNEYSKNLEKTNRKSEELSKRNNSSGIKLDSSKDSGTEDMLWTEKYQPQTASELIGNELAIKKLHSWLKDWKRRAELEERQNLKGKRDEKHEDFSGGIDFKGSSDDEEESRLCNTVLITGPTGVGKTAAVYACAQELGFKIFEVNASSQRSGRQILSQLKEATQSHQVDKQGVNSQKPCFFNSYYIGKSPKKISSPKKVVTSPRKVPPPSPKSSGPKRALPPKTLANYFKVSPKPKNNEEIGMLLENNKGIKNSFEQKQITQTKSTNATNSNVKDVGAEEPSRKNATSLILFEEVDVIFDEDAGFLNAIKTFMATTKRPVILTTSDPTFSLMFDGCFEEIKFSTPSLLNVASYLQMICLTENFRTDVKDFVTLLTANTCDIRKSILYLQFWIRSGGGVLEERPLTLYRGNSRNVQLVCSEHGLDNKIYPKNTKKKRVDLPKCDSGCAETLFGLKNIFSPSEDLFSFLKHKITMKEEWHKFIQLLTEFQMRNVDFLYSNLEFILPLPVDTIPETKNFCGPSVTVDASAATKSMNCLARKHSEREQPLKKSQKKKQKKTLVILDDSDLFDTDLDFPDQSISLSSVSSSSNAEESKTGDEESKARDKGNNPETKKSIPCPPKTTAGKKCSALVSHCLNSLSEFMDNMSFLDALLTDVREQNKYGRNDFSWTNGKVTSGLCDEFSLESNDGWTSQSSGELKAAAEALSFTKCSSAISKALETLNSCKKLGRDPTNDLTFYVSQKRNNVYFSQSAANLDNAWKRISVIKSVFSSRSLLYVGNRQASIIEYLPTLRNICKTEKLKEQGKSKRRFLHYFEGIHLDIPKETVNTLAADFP
Galactokinase (Homo sapiens), sequence (P51570 whole entry, looked up): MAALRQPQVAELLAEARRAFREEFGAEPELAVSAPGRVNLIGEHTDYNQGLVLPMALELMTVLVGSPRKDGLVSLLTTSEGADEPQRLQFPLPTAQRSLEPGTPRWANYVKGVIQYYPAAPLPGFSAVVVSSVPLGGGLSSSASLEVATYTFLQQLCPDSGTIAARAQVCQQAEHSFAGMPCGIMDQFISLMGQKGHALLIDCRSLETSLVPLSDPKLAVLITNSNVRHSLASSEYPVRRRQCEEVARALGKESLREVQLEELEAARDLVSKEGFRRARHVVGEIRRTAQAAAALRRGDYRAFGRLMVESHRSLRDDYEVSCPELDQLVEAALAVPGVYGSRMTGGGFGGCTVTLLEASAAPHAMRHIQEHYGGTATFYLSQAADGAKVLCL

In the case of `O=C(O)CCCc1ccc(N(CCCl)CCCl)cc1`, the outcome in [1], in assay [3], in assay [4], in assay [5], in [6] and in [7] was inactive. The compound was classed as inactive in [8]. Moreover, the activation in [2] is -4.56% (inactive). In assay [9], the Potency entry is “inactive”.
In the case of `COc1ccc2c(c1OC)C(=O)O[C@H]2[C@@H]1c2cc3c(cc2CCN1C)OCO3`, the call in assay [1], in [10], in assay [3], in assay [5], in [6] and in assay [7] was inactive. In addition, the outcome in assay [8] was inactive. Besides, the viability change in assay [10] is 5.02%. Besides, the Potency entry in assay [9] was “inactive”.
Turning to `C=C(C)[C@H]1CN[C@H](C(=O)O)[C@H]1CC(=O)O`, the outcome in assay [1], in assay [10], in [3], in assay [4], in assay [5] and in [6] was inactive. Besides, the result in assay [7] and in assay [8] was inactive. Moreover, the activation in assay [2] is 1.12% (inactive). Also, the viability change in assay [10] came out at 1.68%. In addition, the Potency result in [9] is “inactive”.
As to `NCCc1ccc(O)cc1`, the compound was called inactive in assay [1], in [10], in assay [3], in assay [4], in [5] and in assay [6]. The outcome in [7] and in assay [8] was inactive. In assay [2], the activation was 1.31% (inactive). Also, in assay [10], the viability change is -8.88%. Besides, the Potency result in assay [9] is “inactive”.
Turning to `Nc1cc(=O)[nH]c(N)n1`, the result in assay [8] was inactive.
Consider `CCCCC/C=C\C/C=C\C/C=C\C/C=C\CCCC(=O)NCC(=O)O`, for which the result in [1], in assay [10], in assay [3], in [4], in assay [5] and in assay [7] was inactive. For the same compound, the compound was classed as inactive in [8]. In addition, in [10], the viability change is 2.11%. In [9], the Potency was 18.9 µM (active). Also, the activity change, negative = inhibition in [9] was -11.7% [at 11.4 µM] (inactive).
With `CN1CCN(CC(=O)N2c3ccccc3C(=O)Nc3cccnc32)CC1`, the call in assay [8] was inactive.
`O=P1(N(CCCl)CCCl)NCCCO1` (configuration not stated): the compound was called inactive in assay [1], in assay [10], in assay [3], in [4], in assay [5] and in assay [6]. Further, the compound was classed as inactive in [7] and in assay [8]. In assay [2], the activation is -0.25% (inactive). Also, the viability change in assay [10] was -1.15%. Further, the Potency result in assay [9] was “inactive”.
`CC(C)c1cccc(C(C)C)c1O`: the call in assay [1], in [10], in assay [3], in assay [4], in assay [5] and in assay [6] was inactive. Moreover, the compound was classed as inactive in assay [7] and in [8]. The activation in assay [2] is -6.88% (inactive). The viability change in assay [10] is 0.059%. Besides, the Potency entry in [9] is “inactive”.
Regarding `NC/C=C/C(=O)O`, in assay [8], the outcome was inactive.
On to `FC(F)(F)c1ccccc1-n1ccnc1`, for which the outcome in assay [8] was inactive.
The same measure, in the same setting: then `CCn1cc(C(=O)O)c(=O)c2cc(F)c(N3CCNC(C)C3)c(F)c21` (configuration not stated), with “inactive”.
Still for that read-out and setting: then `CCOC(=O)C1=C(C)NC(C)=C(C(=O)OC)C1c1cccc([N+](=O)[O-])c1` (configuration not stated), with “inactive”.
As to `O=c1[nH]cnc2[nH]ncc12`, in assay [8], the compound was classed as inactive.
In the case of `CC(C)(Oc1ccc(C2CC2(Cl)Cl)cc1)C(=O)O` (configuration not stated), in assay [8], the call was inactive.
On to `CC(NC(C)(C)C)C(=O)c1cccc(Cl)c1` (configuration not stated), for which the compound was classed as inactive in assay [1], in [10], in [3], in assay [4], in [5] and in assay [6]. Further, the result in [7] and in assay [8] was inactive. For the same compound, in assay [2], the activation is -0.188% (inactive). Further, the viability change in assay [10] stood at 5.02%. The Potency entry in assay [9] is “inactive”.
As to `O=c1[nH]c(=O)n([C@H]2C[C@H](O)[C@@H](CO)O2)cc1Br`, the outcome in assay [8] was inactive.
Take `C[C@]12CCC(=O)C=C1CC[C@@H]1[C@@H]2CC[C@]2(C)C(=O)CC[C@@H]12`: the activation in assay [2] was 2.12% (inactive). The compound was called inactive in [4] and in [5]. Moreover, in assay [9], the Potency result is “inactive”.
Consider `CC1COc2c(N3CCN(C)CC3)c(F)cc3c(=O)c(C(=O)O)cn1c23` (configuration not stated), for which the compound was classed as inactive in assay [8].
Turning to `CCC1(c2ccc(N)cc2)CCC(=O)NC1=O` (configuration not stated), the compound was called inactive in [1], in [10], in assay [3], in assay [4], in [5] and in assay [6]. In addition, the compound was classed as inactive in assay [7] and in assay [8]. For the same compound, in [2], the activation is 1.56% (inactive). Further, in assay [10], the viability change stood at 1.18%. For the same compound, the Potency entry in assay [9] was “inactive”.
For `CCOC(=O)c1cnc2c(cnn2CC)c1NN=C(C)C`, in assay [8], the call was inactive.
For `CN(C)C(=O)Oc1ccc[n+](C)c1`, the result in [8] was inactive.
As to `CC(C)NCC(O)c1cc(O)cc(O)c1` (configuration not stated), the result in assay [8] was inactive.
With `O=C(CCCN1CCC2(CC1)C(=O)NCN2c1ccccc1)c1ccc(F)cc1`, the compound was classed as inactive in assay [3], in assay [4], in [5], in assay [6] and in [7]. The Potency entry in assay [9] was “inactive”.
In the case of `CCOC(=O)[C@H](CCc1ccccc1)N[C@@H](C)C(=O)N1[C@H](C(=O)O)C[C@H]2CCCC[C@@H]21`, the compound was classed as inactive in assay [8].
`Cc1ncsc1CCCl`: the call in [1], in assay [10], in assay [3], in [6], in [7] and in assay [8] was inactive. Further, the viability change in [10] was 6.84%. Besides, the Potency entry in assay [9] is “inactive”.
With `CN1C(=O)CCS(=O)(=O)C1c1ccc(Cl)cc1` (configuration not stated), the compound was classed as inactive in assay [1], in assay [10], in assay [3], in [4], in assay [5] and in assay [6]. For the same compound, the result in [7] and in assay [8] was inactive. The viability change in assay [10] is -1.88%. In addition, in [9], the Potency result is “inactive”.
On to `CCC1(C)CC(=O)NC1=O` (configuration not stated), for which the outcome in assay [8] was inactive.
As for `CCN(Cc1ccncc1)C(=O)C(CO)c1ccccc1` (configuration not stated), in assay [8], the compound was called inactive.
On to `c1ccc2c(c1)CCCC2C1=NCCN1` (configuration not stated), for which the result in [8] was inactive.
For `O=c1[nH]oc2c1CCNC2`, the outcome in [1], in assay [10], in assay [3], in assay [5], in assay [6] and in assay [7] was inactive. Also, the outcome in assay [8] was inactive. Also, in assay [10], the viability change was -2.38%. Moreover, the Potency result in assay [9] is “inactive”.
With `CC(C)(C)NCC(O)c1ccccc1Cl` (configuration not stated), the outcome in assay [1], in [10], in [3], in assay [4], in assay [5] and in assay [6] was inactive. In addition, the compound was called inactive in assay [7] and in [8]. Also, the activation in assay [2] was 0.312% (inactive). In assay [10], the viability change was found to be 0.543%. Further, the Potency result in assay [9] is “inactive”.
As for `CCCCCCCC/C=C\CCCCCCCC(=O)NCc1ccc(O)c(OC)c1`, the result in assay [8] was inactive.
For `C[C@@H](O)[C@H]1C(=O)N2C(C(=O)O)=C(SCCN=CN)C[C@H]12`, the result in assay [8] was inactive.
In the case of `CC(C)N(CCC(C(N)=O)(c1ccccc1)c1ccccn1)C(C)C` (configuration not stated), the result in [1], in assay [10], in assay [3], in [4], in assay [5] and in assay [6] was inactive. Besides, the result in assay [7] and in assay [8] was inactive. For the same compound, the viability change in assay [10] was 0% and 10.1%. The Potency result in assay [9] was “inactive”.
As to `CC(C)C(=O)c1c(C(C)C)nn2ccccc12`, the result in assay [8] was inactive.
Take `CN=C(NC#N)NCCSCc1nc[nH]c1C`: in assay [10], the call was inactive and the viability change stood at 0.983%. The call in [8] was inactive.
As for `CC(=O)OCC(=O)[C@@]1(O)CC[C@H]2[C@@H]3CCC4=CC(=O)CC[C@]4(C)[C@H]3C(=O)C[C@@]21C`, the compound was classed as inactive in assay [8].
Same read-out and setting: then `O=c1c(-c2ccc(O)cc2)coc2cc(O)cc(O)c12`, with “inactive”.
